Bioassay records: PubChem, National Center for Advancing Translational Sciences (NCATS)
A549 viability = Nrf2 qHTS screen for inhibitors: counterscreen for cytotoxicity. Potency, µM (top dose mostly 46 µM), hits mostly inhibitors. A549 ARE-Fluc cells, CellTiter-Fluor viability, 18-24 h. 390,000 compounds, 0.16% hits
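A549 ARE_Fluc cells in 5% FBS OPTI-MEM were exposed to compounds in concentration-response for 18-24 h at 37 deg C. Viability was read by CellTiter-Fluor fluorescence (Ex 405/Em 525) after 30 min, before the luciferase read.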
Pin1 inhibitor = qHTS Assay to Find Inhibitors of Pin1. Peptidyl-prolyl cis-trans isomerase NIMA-interacting 1 (Homo sapiens), Q13526. Pin1 FP peptide displacement, HiFluor488, 10 min. Potency, µM (top dose mostly 115 µM), hits mostly inhibitors. 390,000 compounds, 0.009% hits. AID 504891, 2011; active = well fitted inhibition curve with a large enough effect in the polarisation, with a control signal flat, not every such curve was filed as active; inconclusive = small, poorly fitted or top-dose-only effect, or effect the other way, or a change in a side signal; inactive = no such curve, though single readings can be large or run the other way; the % refers to the polarisation
Target sequence (Q13526 whole entry, looked up): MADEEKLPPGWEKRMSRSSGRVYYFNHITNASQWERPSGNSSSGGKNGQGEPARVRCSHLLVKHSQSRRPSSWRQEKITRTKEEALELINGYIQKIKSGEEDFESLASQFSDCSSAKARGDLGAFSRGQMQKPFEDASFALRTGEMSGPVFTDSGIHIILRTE
Nrf2 ARE act = qHTS of Nrf2 Activators; 410,000 compounds, 0.31% hits; AID 624171, 2012; Potency, µM (titrated, usually from 46.1 µM), usual class: activators; AREc32 ARE-luciferase reporter (MCF7-derived line), luminescence, 24 h; note: nearly all actives have a fitted effect of over 65% in size
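For detection, Steady-Glo was added and plates sat 30 min at RT; before that, AREc32_Fluc cells grown overnight in OPTI-MEM/5% FBS had been treated with 23 nL compound for 24 hr at 37 deg C.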
Nrf2 block = Nrf2 qHTS screen for inhibitors; A549 ARE-Fluc reporter, luciferase luminescence, 18-24 h; Potency, µM (top dose mostly 46 µM), usual class: inhibitors; 360,000 compounds, 2.1% hits; AID 504444, 2011; note: nearly all actives have a fitted effect of over 60% in size
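Cells were seeded and rested 2 h, then exposed to compounds for 18-24 h. CellTiter-Fluor was read first as a viability measure. BugLite was added 15 min before the final luminescent read of ARE-luciferase activity in A549 cells.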
Each line names hits and unclear results; the compound was inactive in the other large screens. A selection: hits, their analogues and other compounds. The true share with any hit is near 2.2%. Unless noted, calls come from the whole dose curve; as a rule, active = well fitted curve in the direction sought with a large enough effect; inconclusive = small, poorly fitted or top-dose-only effect, or another doubt; inactive = no such curve, though single readings can be large; an effect the other way counts as inactive or inconclusive.

O=C(Nc1cccnc1)c1ccc(COc2ccccc2Br)o1	Nrf2 block 6.5µM
O=C(OCC#CCSc1nnc(-c2cccc3ccccc23)o1)c1cc2ccccc2s1	none (no result: Nrf2 ARE act)
COc1cc(C2Nc3ccccc3C(=O)N2Cc2ccccc2)ccc1OCc1ccc(NC(C)=O)cc1 (stereo not given)	none (no result: Nrf2 ARE act)
COc1ccc(S(=O)(=O)N2CCC(C(=O)Nc3ccc4c(c3)OCCO4)CC2)cc1OC	Nrf2 block 20.6µM
COc1ccc(C(=O)N(Cc2ccccc2)Cc2ccco2)c(O)c1	Pin1 inhibitor inconclusive (no result: Nrf2 ARE act)
CCc1nc(SCC(=O)Nc2cc(OC)ccc2OC)c2c(C)c(C)sc2n1	Nrf2 block 14.6µM
COc1ccc(Nc2oc(-c3ccc(Cl)cc3)nc2C#N)cc1	A549 viability inconclusive
COc1ccc(-c2nc(-c3ccccn3)ncc2S(C)(=O)=O)cc1	none
COC(=O)CC1(C(=O)OC)Oc2ccc(Br)cc2C(=O)N1c1cc(Cl)c(Cl)cc1Cl (stereo not given)	Nrf2 block inconclusive
CCc1nc(SCC(=O)NC2CCCC2)c2oc3ccccc3c2n1	none
CC(=O)Nc1cccc(Oc2ncnc3scc(-c4ccc(C)cc4)c23)c1	A549 viability inconclusive, Nrf2 block 18µM
CCC(=O)N1N=C(c2cccs2)CC1c1ccc(C)cc1 (stereo not given)	none
CCc1c(C)nc2nc(-c3ccccc3)nn2c1NCc1ccc(C)cc1	Nrf2 block 18.4µM
CC(C)Cn1c(N)c(C(=O)COC(=O)c2ccc3c(c2)OCCO3)c(=O)n(C)c1=O	Nrf2 block 10.3µM
CC(=O)Oc1ccc(C(=O)Nc2cccc(-c3nnc(-c4ccco4)o3)c2)cc1	A549 viability inconclusive, Nrf2 block 16µM
O=C(/C=C/Nc1ccc(F)c(F)c1)c1ccc(Br)cc1	Nrf2 block inconclusive
COCc1c(C(=O)OCC(=O)c2c(N)n(CC(C)C)c(=O)n(C)c2=O)oc2ccccc12	Nrf2 block 20.6µM
COc1ccc(CNC(=O)CSc2nc(-c3ccc(OC)c(OC)c3)cc(C(F)(F)F)n2)cc1	none
Cn1c(CSCc2ccc(Cl)cc2)nnc1SCC(=O)Nc1nccs1	Nrf2 block inconclusive
CCN(CC)S(=O)(=O)c1ccc(NC(=O)CSc2nnc3c(n2)[nH]c2ccccc23)cc1	none (no result: Nrf2 ARE act)
Cc1c(C(=O)Nc2ccncc2)sc2nc(-c3ccccc3)cn12	Nrf2 block 10µM
CCN(CC)S(=O)(=O)c1ccc(S(=O)(=O)N2CCCC(C(=O)NC3CC3)C2)cc1 (stereo not given)	Nrf2 block 5.8µM
CCOC(=O)c1c(C)[nH]c(C(=O)Nc2ccc(NC(C)=O)cc2)c1C	Nrf2 block 8.2µM
COc1cccc(CCNC(=O)c2cnc3sc(N4CCCC4)nn3c2=O)c1	Nrf2 block inconclusive
O=C(N/N=C1\C/C(=N\NC(=O)c2ccncc2)c2ccccc21)c1ccncc1	A549 viability inconclusive, Nrf2 ARE act inconclusive, Nrf2 block 7.3µM
COc1ccc2c(c1)CC/C(=C/c1ccncc1)C2=O	Nrf2 ARE act 22µM
O=[N+]([O-])c1ccc(N/N=C/c2cn(-c3ccccc3)nc2-c2ccccc2)cc1	A549 viability inconclusive, Pin1 inhibitor inconclusive
O=C1c2cccc3c([N+](=O)[O-])ccc(c23)C(=O)N1c1ccccn1	Pin1 inhibitor inconclusive, Nrf2 block inconclusive
O=C1c2ccccc2-c2onc3c(NCCO)cc(NC4CCCCC4)c1c23	A549 viability inconclusive, Pin1 inhibitor inconclusive, Nrf2 block 21µM
CCOC(=O)Cc1ccc(NC(=O)Nc2nnc(N3CCCCC3C)s2)cc1 (stereo not given)	A549 viability inconclusive, Nrf2 block 21µM
CC[n+]1c(/C=C/c2ccc(OC(C)=O)c(OC)c2)ccc2ccccc21	A549 viability 21µM, Nrf2 block inconclusive
CCc1ccc(Oc2c(C(F)(F)F)oc3c(CN4CCN(C)CC4)c(O)ccc3c2=O)cc1	none
C[n+]1c(/C=C/c2ccc(O)cc2)ccc2ccccc21	Pin1 inhibitor inconclusive
CCOC(=O)C1=C(CNCc2ccccc2)NC(=O)NC1c1ccc(C)cc1 (stereo not given)	none
NC(=O)C1CCN(c2ncc(-c3ccc4c(c3)OC(F)(F)O4)s2)CC1	none (no result: A549 viability, Nrf2 ARE act, Nrf2 block)
COc1ccc(-c2nc(SCC(=O)NC3CCCC3)c(-c3ccc(F)cc3)[nH]2)cc1	Nrf2 block 16µM
N#C/C(=C/c1ccc(N2CCCCCC2)o1)c1ccc(Cl)cc1	A549 viability inconclusive, Pin1 inhibitor inconclusive, Nrf2 ARE act 11.2µM
CC(=O)c1ccc(OCC(O)CN(C)CCOc2ccc(Br)cc2)cc1 (stereo not given)	Nrf2 block 18.4µM
CCOc1ccc(S(=O)(=O)Nc2ccccc2C(=O)Nc2ccccc2N2CCOCC2)cc1	none
CCOc1ccc(C(=O)N2CCN(Cc3cc(=O)n4nc(-c5ccccc5Cl)sc4n3)CC2)cc1	Nrf2 ARE act inconclusive (no result: Nrf2 block)
N=c1c2c(ccn1CCc1ccccc1)Oc1ccc3ccccc3c1C2c1ccccc1 (stereo not given)	A549 viability 3.7µM, Nrf2 block 3.7µM (no result: Nrf2 ARE act)
Cc1[nH]nc2c1C(c1ccc(-c3ccc(Cl)cc3)o1)C(C#N)=C(N)O2 (stereo not given)	Nrf2 ARE act 15.8µM
Cc1ccc(C)c(N2CCN(C(=O)c3ccc(CS(=O)Cc4cccc(Cl)c4)o3)CC2)c1 (stereo not given)	Nrf2 block 18µM
Oc1ccc(Cl)cc1C1C=C(c2ccc3c(c2)OCO3)NC(c2ccc(C(F)(F)F)cc2)N1 (stereo not given)	none (no result: Nrf2 ARE act)
CCC(C(=O)Nc1ccc(C)c(Cl)c1)n1c(=O)c(-c2ccccc2NC(C)=O)nc2ccccc21 (stereo not given)	none
Cc1c(C(C)C)c(=O)n(-c2ccc(S(=O)(=O)N3CCOCC3)cc2)n1C	Nrf2 block inconclusive
CCc1ccc(CNc2ccc(N3CCN(C(C)=O)CC3)cc2)cc1	A549 viability inconclusive, Nrf2 block 16µM
CCn1cc(C(=O)NCc2ccc3c(c2)OCO3)c(=O)c2cc(F)c(N3CCN(C(=O)c4ccco4)CC3)cc21	A549 viability inconclusive, Nrf2 block 16µM
CCOc1ccc(CCNC(=O)CCc2c(C)nc3c(c(C)nn3-c3ccccc3)c2C)cc1OCC	none
Cc1cc(NCc2ccccn2)nc2ccccc12	none
C/C(=N\NC(=S)NC1CCCCC1)c1ccc(OC(F)F)cc1OC(F)F	Nrf2 block 20.6µM
CCCCCC[n+]1ccccc1/C=C/c1ccc(N(C)C)cc1	none (no result: A549 viability, Pin1 inhibitor, Nrf2 block)
CCC1CCc2nc3sc(C(=O)Nc4ccc(C)cc4)c(N)c3cc2C1 (stereo not given)	none
O=C(Cn1c(NCCO)nc2ccccc21)Nc1cccc(S(=O)(=O)N2CCCC2)c1	Nrf2 block inconclusive
COc1ccc(/C=C/c2nnc(NC(=O)COc3ccc(Cl)cc3)s2)cc1	none (no result: Nrf2 ARE act)
Oc1ccc(C[C@H]2CN([C@@H](Cc3ccccc3)CN3CCCC3CN3C(=S)NC[C@@H]3Cc3ccccc3)C(=S)N2CC2CCCCC2)cc1 (stereo not given in full)	none (no result: A549 viability, Pin1 inhibitor, Nrf2 block)
